# Data as given in paper PMC8384837, “Expanding the binding specificity for RNA recognition by a PUF domain”.
# Legend:
# Assay in all cases: yeast three-hybrid, YBZ-1, SC-Leu-His + 0.5 mM 3-AT, 4 days
# Details in all cases: tags: N-Gal4 AD-HA kept; label: inside an RPR1-promoter hybrid RNA with tandem MS2 sites; ssRNA
# PUM1 PUF domain R5-GAR = PUM1 PUF domain R5-GAR (Homo sapiens, UniProt Q14671 828-1176, C1007G;R1008A;Q1011R)
# Summary of the method: (§1)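 Sequencing with Illumina followed PCR amplification of the repeat regions from transformants grown four days on SC-Leu (input) or SC-Leu-His + 0.5 mM 3-AT (selection). The transformants were strain YBZ-1 with a LexA–MS2 coat fusion and a HIS3 reporter, carrying Pumilio-1 PUF domain libraries and matching RNA elements. The interaction score is the log change in variant frequency from input to selection, computed in log2 with a pseudocount of 1 for absent variants.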
# PUM1 PUF domain R1-SKS = PUM1 PUF domain R1-SKS (Homo sapiens, UniProt Q14671 828-1176, R864K;Q867S)
# Summary of the method: as §1
# PUM1 PUF domain R3-DHS = PUM1 PUF domain R3-DHS (Homo sapiens, UniProt Q14671 828-1176, C935D;R936H;Q939S)
# Summary of the method: as §1
# PUM1 PUF domain R4-TPT = PUM1 PUF domain R4-TPT (Homo sapiens, UniProt Q14671 828-1176, N971T;H972P;Q975T)
# Summary of the method: as §1
# PUM1 PUF domain R8-RYT = PUM1 PUF domain R8-RYT (Homo sapiens, UniProt Q14671 828-1176, N1122R;Q1126T)
# Summary of the method: as §1
# PUM1 PUF domain R4-CGC = PUM1 PUF domain R4-CGC (Homo sapiens, UniProt Q14671 828-1176, N971C;H972G;Q975C)
# Summary of the method: as §1
# PUM1 PUF domain R2-TFG = PUM1 PUF domain R2-TFG (Homo sapiens, UniProt Q14671 828-1176, N899T;Y900F;Q903G)
# Summary of the method: as §1
# PUM1 PUF domain R4-GQR = PUM1 PUF domain R4-GQR (Homo sapiens, UniProt Q14671 828-1176, N971G;H972Q;Q975R)
# Summary of the method: as §1
# PUM1 PUF domain R8-TYN = PUM1 PUF domain R8-TYN (Homo sapiens, UniProt Q14671 828-1176, N1122T;Q1126N)
# Summary of the method: as §1
# PUM1 PUF domain R6-AWS = biological target: T1, PUM1 PUF domain R6-AWS (Homo sapiens, UniProt Q14671 828-1176, N1043A;Y1044W;Q1047S)
# T1 sequence: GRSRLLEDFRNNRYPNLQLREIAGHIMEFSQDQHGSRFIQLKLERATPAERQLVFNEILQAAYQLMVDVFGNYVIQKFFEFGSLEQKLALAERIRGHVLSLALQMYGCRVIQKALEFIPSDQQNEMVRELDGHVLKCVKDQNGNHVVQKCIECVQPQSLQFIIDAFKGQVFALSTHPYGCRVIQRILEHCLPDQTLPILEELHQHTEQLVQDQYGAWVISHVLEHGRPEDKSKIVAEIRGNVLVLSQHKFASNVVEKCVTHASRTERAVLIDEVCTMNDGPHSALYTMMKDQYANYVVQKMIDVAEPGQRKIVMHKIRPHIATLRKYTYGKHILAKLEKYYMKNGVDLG
# Summary of the method: as §1
sequence,measurement,setting,value
GGCUAGAACUAGUGGAUCCCCCGGCGCCCGGCGGCUCGAGCCCGGGUAAGUGUCAAUAGUCUGCAUGCCGCCGGGCGCCAUGCCUGCAGGUCGACUCUAGAAAACAUG,binding signal,PUM1 PUF domain R5-GAR,5.42 log2 enrichment (interaction score)
GGCUAGAACUAGUGGAUCCCCCGGCGCCCGGCGGCUCGAGCCCGGGUAAGUGUAAAUCGUCUGCAUGCCGCCGGGCGCCAUGCCUGCAGGUCGACUCUAGAAAACAUG,binding signal,PUM1 PUF domain R1-SKS,1.17 log2 enrichment (interaction score)
GGCUAGAACUAGUGGAUCCCCCGGCGCCCGGCGGCUCGAGCCCGGGUAAGUGUAAAUAGUCUGCAUGCCGCCGGGCGCCAUGCCUGCAGGUCGACUCUAGAAAACAUG,binding signal,PUM1 PUF domain R3-DHS,3.1 log2 enrichment (interaction score)
same,binding signal,PUM1 PUF domain R5-GAR,1.64 log2 enrichment (interaction score)
same,binding signal,PUM1 PUF domain R4-TPT,2.59 log2 enrichment (interaction score)
same,binding signal,PUM1 PUF domain R8-RYT,2.86 log2 enrichment (interaction score)
same,binding signal,PUM1 PUF domain R4-CGC,3.48 log2 enrichment (interaction score)
GGCUAGAACUAGUGGAUCCCCCGGCGCCCGGCGGCUCGAGCCCGGGUAAGUGUAAAAAGUCUGCAUGCCGCCGGGCGCCAUGCCUGCAGGUCGACUCUAGAAAACAUG,binding signal,PUM1 PUF domain R2-TFG,4.09 log2 enrichment (interaction score)
GGCUAGAACUAGUGGAUCCCCCGGCGCCCGGCGGCUCGAGCCCGGGUAAGUGUAAAUUGUCUGCAUGCCGCCGGGCGCCAUGCCUGCAGGUCGACUCUAGAAAACAUG,binding signal,PUM1 PUF domain R1-SKS,2.64 log2 enrichment (interaction score)
GGCUAGAACUAGUGGAUCCCCCGGCGCCCGGCGGCUCGAGCCCGGGUAAGUGUACAUAGUCUGCAUGCCGCCGGGCGCCAUGCCUGCAGGUCGACUCUAGAAAACAUG,binding signal,PUM1 PUF domain R4-TPT,3.15 log2 enrichment (interaction score)
same,binding signal,PUM1 PUF domain R4-GQR,2.32 log2 enrichment (interaction score)
GGCUAGAACUAGUGGAUCCCCCGGCGCCCGGCGGCUCGAGCCCGGGUAAGCGUAAAUAGUCUGCAUGCCGCCGGGCGCCAUGCCUGCAGGUCGACUCUAGAAAACAUG,binding signal,PUM1 PUF domain R8-TYN,2.62 log2 enrichment (interaction score)
GGCUAGAACUAGUGGAUCCCCCGGCGCCCGGCGGCUCGAGCCCGGGUAAGUGUUAAUAGUCUGCAUGCCGCCGGGCGCCAUGCCUGCAGGUCGACUCUAGAAAACAUG,binding signal,PUM1 PUF domain R5-GAR,2.98 log2 enrichment (interaction score)
GGCUAGAACUAGUGGAUCCCCCGGCGCCCGGCGGCUCGAGCCCGGGUAAGUGAAAAUAGUCUGCAUGCCGCCGGGCGCCAUGCCUGCAGGUCGACUCUAGAAAACAUG,binding signal,PUM1 PUF domain R6-AWS,5.94 log2 enrichment (interaction score)
